Activity calls are given as the source filed them.
Assay: small-molecule binders of probe aLefty1, primary screen, biochemical, small-molecule microarray, 635/667 nm fluorescence (AID 1153);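 further: score merges spot fluorescence with signal-to-noise ratio from the scanned slide images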
Details: higher = more signal

Composite z-score, -0.887:
O=C(CS)NCCCCCCNC(=O)[C@@H]1C[C@@H]2C(=O)NCC(=O)N2[C@@H]1c1cccc(OCCO)c1

Composite z-score, 0.142:
CCCC[C@@H]1C[C@H]1[C@@H](NC(=O)c1cccs1)c1ccc(-c2ccccc2)cc1

Composite z-score, 0.0004:
COc1ccc(-c2cc3c(c(-c4ccc(Oc5ccccc5)cc4)n2)[Si](C(C)C)(C(C)C)OC3)cn1

Composite z-score, -0.0989:
CC[C@@H]1C=C(C(=O)O)[C@H](c2ccc(Br)cc2)N1S(=O)(=O)c1ccc(C)cc1

Composite z-score, -0.0094:
CCOC(=O)C[C@H]1[C@H](OC(=O)c2ccccc2-c2ccccc2)[C@@H](NC(=O)CC(C)C)c2cc(OCCCO)ccc2N1C(=O)Cc1ccc(OC)cc1

Composite z-score, 0.0341:
CC(C)C(=C=CC[C@@H](O)c1ccc(OCCO)cc1)C[C@@H](O)COCc1ccccc1

Assay: PSAC antagonists in infected red cells, primary screen, cell-based, P. falciparum Indochina, OD700, 1 h (AID 1154)
Details: P. falciparum Indochina infected RBC osmotic lysis, higher = more signal, called active from +8 up or from −8 down

z-score, active:
C=C(CCCC)/C(=C/C[C@@H](OC(=O)c1ccncc1)c1ccc(OCCO)cc1)c1cc(C(=O)OC)ccc1OC 17.3
CO[C@H]1O[C@H](CO)[C@@H](OC(=O)Nc2cccc(F)c2)[C@H](OC(=O)Nc2ccccc2)[C@@H]1OC(=O)Nc1ccccc1 8.61
COC(=O)[C@H](Cc1ccccc1)N1CC2=C[C@@H](C3CC3)n3c(=O)n(C)c(=O)n3[C@H]2[C@@H]1[C@@H](O)Cc1ccccc1 11.5
COc1ccc([Si](C)(C)[C@H]2[C@H](CCO)O[C@@]3(C(=O)N(Cc4ccc(N(C=O)c5ccccc5)cc4)c4ccccc43)[C@@H]2C)cc1 17.5
CC(C)C(O)C1C=CC2C(=O)N(c3ccccc3)C(=O)C2N1Nc1ccc([N+](=O)[O-])cc1 (stereo unspecified) 11
CC1(C)[C@@H]2CC(C(O)C3C=CC4C(=O)N(c5ccccc5)C(=O)C4N3Nc3ccc([N+](=O)[O-])cc3)=C[C@H]1C2 (stereo partly specified) 14.3
[N-]=[N+]=Nc1ccccc1[C@H]1OC(c2ccc(OCCCO)cc2)=N[C@@]1(CCS(=O)(=O)c1ccccc1)C(N)=O 32
[N-]=[N+]=Nc1ccccc1[C@@H]1OC(c2ccc(OCCCO)cc2)=N[C@]1(CCS(=O)(=O)c1ccccc1)C(N)=O 29.1
O=C1c2ccccc2[C@](Cc2ccccc2I)(C(=O)NCCN2CCOCC2)[C@H](c2ccc(CO)cc2)N1Cc1ccccc1Cl 11.7
O=C(N1CCCCC1)[C@]1(Cc2ccccc2)N=C(c2ccc(OCCCO)cc2)O[C@@H]1c1ccccc1 28
CC(C)C(=C=CC[C@@H](O)c1ccc(OCCO)cc1)C[C@@H](O)COCc1ccccc1 8.51

z-score, inactive:
CCC(CC)C(O)C1C=CC2C(=O)NC(=O)C2N1Nc1ccc(Cl)cc1Cl (stereo unspecified) 1.55
C=C(COC)C(=O)CC[C@@H](OC(C)=O)c1ccc(CO)o1 0.116
C=C[C@H](CO[Si](CC)(CC)CC)N(Cc1ccc(OC(C)=O)c(OC)c1)S(=O)(=O)c1ccc(Br)cc1 -0.0878
C=CCOC(=O)[C@H]1[C@@H]2C(=O)O[C@@H](c3ccccc3)[C@@H](c3ccccc3)N2[C@@H](c2ccc(OCCOC(=O)[C@H]3C[C@H]4C(=O)N[C@@H](CCCCNC(C)=O)C(=O)N4[C@H]3c3ccc(O)cc3)cc2)[C@]12C(=O)Nc1ccc(I)cc12 -0.858
CC(C)C(O)C1C=CC2C(=O)NC(=O)C2N1Nc1ccc(Cl)cc1Cl (stereo unspecified) 1.41
CC(C)C[C@@H]1NC(=O)[C@H](C(C)C)NC(=O)[C@@]23C(=O)N[C@@H](Cc4ccccc4)C2[C@H](C)[C@@]2(C)O[C@H]2C3/C=C/CC/C=C/CNC1=O (stereo partly specified) 4.9
COc1ccccc1CN1C(=O)c2ccccc2[C@@]2(Cc3ccccc3N(CC(C)C)C2=O)[C@@H]1c1ccc(CO)cc1 0.226
CC1CC/C=C\[C@H]2OC34C=CCN(C(C)(C)C)C(=O)[C@H]3N(C(C)CO)C(=O)[C@@H]4C2C(=O)O1 (stereo partly specified) 1.42
O=C(NCCO)C1=C[C@H](Oc2ccccc2I)[C@@H](O)[C@H](N(Cc2ccco2)C(=O)Cc2ccccc2)C1 0.877
CN(C)CCCC[C@@H]1NC(=O)[C@H]2C[C@@H](C(=O)NCCCCCCN)[C@@H](c3ccc(O)cc3)N2C1=O 0.453
COC(=O)C(CC#Cc1ccc2c(c1)[C@]1(C(=O)N2)[C@H](c2ccc(OCCO)cc2)N2[C@H](c3ccccc3)[C@H](c3ccccc3)OC(=O)[C@H]2[C@@H]1C(=O)N1CCc2cc(OC)c(OC)cc2C1)C(=O)OC 3.44
COC(=O)[C@@]1(Cc2ccc(F)cc2)[C@H]2c3cc(C(=O)N(C)C)n(Cc4ccccc4)c3C[C@H]2CN1C(=O)c1ccccc1 2.6
COc1cc(COC(C)=O)ccc1OC(C)=O -1.49
CN1C(=O)C2C=CC(C(O)C#Cc3ccccc3)N(N3CCCCC3)C2C1=O (stereo unspecified) 1.24
NC(=O)NCC#Cc1ccc2c(c1)[C@]1(C(=O)N2)[C@H](C(N)=O)[C@H]2C(=O)O[C@H](c3ccccc3)[C@H](c3ccccc3)N2[C@@H]1c1ccc(O)cc1 0.271
CO[C@H]1O[C@H](CO)[C@@H](OC(=O)Nc2ccc(Oc3ccccc3)cc2)[C@H](OC(=O)Nc2ccc3c(c2)OCO3)[C@H]1OC(=O)Nc1ccc2c(c1)OCO2 7.24
CC(C)NC(=O)[C@@H]1c2ccccc2C(=O)N(C2Cc3ccccc3C2)[C@H]1c1ccc(CO)cc1 3.41
CCCc1cc2c(n1Cc1cc(F)cc(F)c1)C(C)C1CN(C(=O)c3ccccc3)C(C)(C(=O)OC)C21 (stereo unspecified) 3.82
CC(=O)NCCCC[C@@H]1NC(=O)[C@H]2C[C@@H](C(=O)NCCCCCCNC(=O)CS)[C@@H](c3ccc(O)cc3)N2C1=O 4.2
O=C(CS)NCCCCCCNC(=O)[C@@H]1C[C@@H]2C(=O)NCC(=O)N2[C@@H]1c1cccc(OCCO)c1 3.29
CC[C@@H]1C=C(C(=O)O)[C@H](c2ccc(Br)cc2)N1S(=O)(=O)c1ccc(C)cc1 0.471
CCOC(=O)C[C@H]1[C@H](OC(=O)c2ccccc2-c2ccccc2)[C@@H](NC(=O)CC(C)C)c2cc(OCCCO)ccc2N1C(=O)Cc1ccc(OC)cc1 2.71
CCCC[C@@H]1C[C@H]1[C@@H](NC(=O)c1cccs1)c1ccc(-c2ccccc2)cc1 2.41
COc1ccc(-c2cc3c(c(-c4ccc(Oc5ccccc5)cc4)n2)[Si](C(C)C)(C(C)C)OC3)cn1 2.85
